Most compounds without a hit are left out; they make up all but 4% or so of the library.
NLRP3 yeast inh: NALP3 inflammasome inhibitors in reconstituted yeast, primary screen, luminescence, uHTS; Yeast reconstituted NLRP3/ASC/caspase-1, beta-gal luminescence, 24 h; inhibition, % at 10 µM; hit rate 0.39% among 330,000; AID 2825, 2010;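 active = inhibition of 50% or more; inactive = inhibition below 50%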;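 note: plate controls were induced DMSO wells for no effect and uninduced yeast grown without galactose for full effect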
TIM10 inh: growth inhibitors of isogenic TIM10 control yeast, primary screen, counter-screen for tim10-1 yeast inhibitor project, luminescence, uHTS. inhibition, % at 10 µM. S. cerevisiae TIM10 strain growth, BacTiter-Glo luminescence, 24 h. hit rate 1.4% among 330,000;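 active = inhibition of 40% or more at the single tested concentration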;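 note: wild-type TIM10 isogenic control strain grown at permissive 25 °C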
NALP1 yeast inh: NALP1 inflammasome inhibitors in reconstituted yeast, colorimetric, S. cerevisiae, triplicate retest; S. cerevisiae NALP1/ASC/caspase-1 growth, X-gal OD620, 72 h; inhibition, % at 10 µM; hit rate 0.61% among 280,000; AID 2071, 2009; in the data active = inhibition mostly above about 24%, no sharp cut-off; inactive = mostly below about 32%
tim10-1 inh: growth inhibitors of tim10-1 mutant yeast, primary screen, luminescence, uHTS; hit rate 2.2% among 330,000; S. cerevisiae tim10-1 ts strain growth, BacTiter-Glo, 24 h; inhibition, % at 20 µM;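 active = inhibition of at least 40%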;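 note: mutant grown at 25 °C; 0% = DMSO wells with yeast and 100% = wells holding no yeast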
tim23-1 inh: growth inhibitors of tim23-1 mutant yeast, primary screen, luminescence, uHTS | S. cerevisiae tim23-1 growth, BacTiter-Glo luminescence, 24 h | inhibition, % at 20 µM | hit rate 1.3% among 330,000 | AID 463212, 2010;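 active = growth inhibition of the mutant yeast at or above 50%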;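 note: temperature-sensitive mutant grown at 25 °C; plate controls were DMSO-treated mutant yeast for no effect and medium wells lacking yeast for full effect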
* marks the source's active call; other numbers are inactive results; nt = not tested or not shown.

SMILES | NLRP3 yeast inh | TIM10 inh | NALP1 yeast inh | tim10-1 inh | tim23-1 inh
CC(C)c1ccc(S(=O)(=O)/N=C2\C=C(NS(=O)(=O)c3ccccc3)C(=O)c3ccccc32)cc1 | nt | nt | 28 | nt | nt
COc1cccc(CN(C)C(=O)Nc2cccc(C(F)(F)F)c2)c1OC | 9 | -3 | 30 | 29 | 10
COc1ccccc1Oc1ccc2c(c1)C(=O)N(c1ccc(O)cc1)C2=O | 4 | -20 | 28* | -10 | -10
CC1=NN(c2ccccc2)C(=O)C1N=Nc1cccc(O)c1 (centres undefined) | 40 | -10 | 32* | 0 | 40
COc1ccc(C(=O)NCc2ccccc2CN2CCCC2)cc1S(=O)(=O)N1CCOCC1 | 18 | -7 | nt | 2 | 17
COc1cccc(-c2sc3ccc(OC)cc3c2C#CC2(O)CCCCC2)c1 | 15 | 13 | nt | 15 | 17
CC(=O)N(c1ccc(C(F)(F)F)cc1)S(=O)(=O)c1ccc(N2C(=O)CCC2=O)cc1 | -11 | 0 | 32* | 7 | 11
Cc1ccc(C(=O)Oc2ccccc2N2C(=O)C3CCC(C)CC3C2=O)cc1 (centres undefined) | -25 | 25 | 16 | 36 | 46
O=C1C=C(c2ccc(CO)cc2)C[C@@H](c2ccc3c(c2)OCO3)C1 | 3 | 14 | nt | 22 | 41
CCC(C)NS(=O)(=O)c1ccc(S(=O)(=O)N(CC(=O)Nc2ccccc2)Cc2ccco2)cc1 (centres undefined) | 14 | -2 | 42* | -11 | 1
O=C(Nc1ccc(S(=O)(=O)NCc2ccccc2)cc1)C1CCCCC1 | 4 | -2 | 32* | -4 | 6
CCc1ccc(/C(C)=N/Nc2cc(Cl)nc(C)n2)cc1 | 15 | 22 | -1 | 26 | 15
Cc1cccc(NC(=O)C2CC(=O)n3cnnc3S2)c1 (centres undefined) | 8 | 35 | 40* | 20 | 5
COc1ccc(C(=O)Nc2ccc(-c3nnn(CC(=O)NCc4ccco4)n3)cc2)cc1 | 29 | -11 | nt | 0 | -2
O=C(O)c1ccc(N=NN2CCCCCC2)cc1 | 20 | 0 | 10 | 1 | 4
Cc1ccc(OCCN2CCN(c3nc(NCc4ccco4)c4ccccc4n3)CC2)cc1 | 31 | 13 | 73* | 3 | -41
CN(C(=O)Cn1cc(C(F)(F)F)cc(Cl)c1=O)C1CCS(=O)(=O)C1 (centres undefined) | 14 | -4 | nt | -22 | -23
CC(C)c1ccccc1OCC(=O)NN1C(=O)c2ccccc2C1=O | -1 | 9 | 42* | 13 | 27
Cc1ccc(-n2nc(C(=O)NCc3ccc(C)o3)c3c4ccccc4n(C)c3c2=O)cc1 | 11 | 35 | 38* | 25 | 26
Cc1cccc(OCC(=O)Nc2ccc(NC(=O)c3ccco3)cc2)c1 | 19 | 11 | 7 | -4 | 22
C#CCNC(=O)C1=C[C@@H](C(C)(C)C)C[C@@H](OCc2ccc(CO)cc2)O1 | 12 | 5 | 30* | -2 | 20
Cc1nc(C(=O)NNC(=O)c2c(-c3c(Cl)cccc3Cl)noc2C)cs1 | 8 | 16 | nt | 8 | 1
CC1CCC2C(=O)N(c3ccc(C(=O)Oc4cccc5cccnc45)cc3)C(=O)C2C1 (centres undefined) | 17 | 11 | 71* | 29 | 29
CCn1c(NCc2ccco2)nc2ccccc21 | -2 | -4 | 24* | 16 | 7
CCc1ccc(S(=O)(=O)NCc2cn3ccccc3n2)s1 | -3 | 1 | 38* | 1 | 7
SMILES | NLRP3 yeast inh | TIM10 inh | NALP1 yeast inh | tim10-1 inh | tim23-1 inh
CCN(CCN(C)C)C(=O)Cn1ncc2c1-c1cc(C)ccc1OC2 | 0 | -3 | 41* | 1 | 7
CCCCCC(=O)Nc1nnn(CCC)n1 | -7 | -1 | 43* | 4 | 15
O=C(NCc1ccco1)c1cccs1 | 8 | -3 | 29* | -7 | 4
CN1/C(=C\C(=O)c2ccccc2Cl)c2ccccc2CC1(C)C | 27 | 28 | 22 | 36 | 44
CN1CCN(C(=O)C2CCN(c3ncc(C(F)(F)F)cc3Cl)CC2)CC1 | 21 | 1 | -23 | 12 | 12
CCCc1c(C(=O)OCC)[nH]c2c1C(=O)CCC2 | -1 | -2 | 43* | 1 | -2

Screening results (PubChem)
